Screens from PubChem.
MCF10A rerep: induces DNA re-replication in MCF 10a normal breast cells | MCF 10A DNA re-replication, Hoechst nuclear intensity, 48 h | Potency, µM (highest dose often 46.1 µM), for inactives: at the highest dose activity, positive = re-replication, hits mostly activators | 350,000 tested, 2.9% active | AID 624296; further: potency means the concentration at half of the fitted maximal effect; % of control where 0% means no effect; nearly all actives have a fitted effect of over 50% in size
SW480 rerep: inducers of DNA re-replication in SW480 colon cancer cells; SW480 DNA re-replication, Hoechst DNA content imaging, 48 h; Potency, µM (titrated, usually from 46.1 µM), for the others: at the top dose re-replication activation, most hits filed as activators; 340,000 tested, 1.8% active; further: potency means the concentration at half of the fitted maximal effect; % of control where 0% means no effect; nearly all actives have a fitted effect of over 55% in size
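Quantitative HTS format with DMSO vehicle controls; 48 hr drug incubation at 37 C, then 40 min Hoechst staining and scanning imager measurement at 405 nm excitation.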
RORgamma inh: inhibitors of mouse ROR gamma transcriptional activity; Potency, µM (top dose mostly 53.6 µM), inactives show at the highest dose activity change, negative = inhibition, usual class: inhibitors; P51450; Drosophila S2 Gal4-RORgamma UAS-luciferase reporter, 20 h; 310,000 tested, 5.4% active; AID 2551; further: potency means the concentration at half of the fitted maximal effect; on the % scale 0 is the no-effect control and ±100 the full control effect; nearly all actives have a fitted effect of over 60% in size
Target sequence (P51450 whole entry, looked up, the tested form may be a part): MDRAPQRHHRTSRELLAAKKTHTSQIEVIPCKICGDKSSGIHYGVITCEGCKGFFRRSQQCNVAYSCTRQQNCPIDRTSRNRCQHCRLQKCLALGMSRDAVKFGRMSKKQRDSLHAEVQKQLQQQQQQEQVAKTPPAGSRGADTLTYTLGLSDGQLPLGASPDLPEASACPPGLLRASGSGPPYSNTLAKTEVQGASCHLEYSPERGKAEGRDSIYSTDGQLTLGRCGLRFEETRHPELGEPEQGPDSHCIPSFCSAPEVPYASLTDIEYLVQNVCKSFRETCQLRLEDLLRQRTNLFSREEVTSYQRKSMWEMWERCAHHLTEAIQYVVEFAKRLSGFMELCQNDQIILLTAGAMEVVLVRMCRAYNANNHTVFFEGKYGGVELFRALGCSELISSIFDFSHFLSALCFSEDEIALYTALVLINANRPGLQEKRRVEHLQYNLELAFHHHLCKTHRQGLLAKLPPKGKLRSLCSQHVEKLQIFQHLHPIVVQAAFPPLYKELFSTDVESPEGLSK
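Stably transfected Drosophila Schneider cells are the test system, with ROR gamma fused to Gal4 and luciferase under UAS control; luminescence is read after 20 hr of 700 uM copper sulfate induction at ambient temperature.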
VP16 counter: counter-screen for ROR gamma inhibitors: Gal4-VP16 reporter | AID 2546 | Potency, µM (titrated, usually from 53.6 µM), for the others: at the highest dose activity, negative = inhibition, usual class: inhibitors | Drosophila S2 Gal4-VP16 UAS-luciferase, luminescence, 20 h | 310,000 tested, 3.5% active;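 further: Gal4-VP16 expression switched on by copper sulfate through the metallothionein promoter; potency means the concentration at half of the fitted maximal effect; on the % scale 0 is the no-effect control and ±100 the full control effect; nearly all actives have a fitted effect of over 50% in size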
IL-1B inflam inh: inflammasome signaling inhibition, IL-1 beta readout | THP-1 LPS/ATP IL-1B secretion, AlphaLISA, 16 h; stronger effect = lower value | activity change, % at 57.5 µM | 360,000 tested, 4.7% active; in the data active means activity change below about -50%; inconclusive means mostly about -30% to -49%; further: on the % scale 0 is the no-effect control and ±100 the full control effect
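Secreted IL-1B measured by AlphaLISA bead assay after 16 h compound exposure of THP-1 cells; compounds (final up to 57.5 uM) added 1 h before LPS (250 ng/mL) and ATP (1.25 mM) stimulation; lower signal means less secretion.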
Starred values were filed as active, the others as inactive; ? = inconclusive; · = not tested or not shown; [ ] = remark or other dose. Hits are enriched below; roughly 11% of the tested compounds scored in any of these assays. Unless noted, the call rests on the fitted dose curve; in most records, active means well fitted curve in the direction sought with a large enough effect; inconclusive means small, poorly fitted or top-dose-only effect, or another doubt; inactive means no such curve, though single readings can be large; an effect the other way counts as inactive or inconclusive.

SMILES	MCF10A rerep	SW480 rerep	RORgamma inh	VP16 counter	IL-1B inflam inh
CCNC(=S)NNC(=O)c1csc2c1CCCC2	19%	-3%	3.2µM*	-24%	-28
Cc1nc(S/C(=C/c2ccc(-c3ccc(Cl)cc3)o2)C(=O)O)n[nH]1	?	0%	1.4µM*	2.8µM*	40
Cc1ccc(C(O)c2ncc(-c3cccc4ccccc34)[nH]2)cc1F (stereo not given)	·	·	·	·	-14
O=C(N/N=C/c1cc2c(cc1Cl)OCO2)c1ccc2c(c1)OCCO2	?	?	-3%	7%	-58*
CC1(C)Cc2c(sc(NC(=O)COc3cccc4ccccc34)c2C#N)C(C)(C)N1	16µM*	?	8.9µM*	5µM*	-100*
Cc1cc(NCc2ccccn2)n2ncc(-c3ccc(Cl)cc3)c2n1	5%	?	0.045µM*	0.63µM*	-3
CCCN(CC(=O)Nc1cccc(S(N)(=O)=O)c1)CC(=O)Nc1ccc(F)c(F)c1F	0%	-3%	4%	-13%	0
COC(=O)CNc1nc(-c2ccncc2)nc2ccccc12	17%	-1%	-40%	0%	51
CC(C)(C)C(=O)N1CCN(c2ccc([N+](=O)[O-])cc2Cl)CC1	0%	-10%[9.22 µM]	·	·	-9
CCN1CCN(CCCNC(=O)c2ccc(/C=C3/Oc4ccccc4N(Cc4cccc(C)c4)C3=O)cc2)CC1	1.8µM*	2.6µM*	-2%	-3%	21
O=C(Nc1nc(-c2ccccn2)cs1)c1ccc2c(c1)OCCO2	10%	1%	3.2µM*	10µM*	55
Cc1cccc(NS(=O)(=O)c2cccc(C(=O)NCC(c3ccc(F)cc3)N3CCOCC3)c2)c1 (stereo not given)	11%	1%	·	·	-15
c1ccc(SSc2ccccn2)nc1	?	-87%	·	·	-91*
O=c1cc(-c2c(F)c(F)c(F)c(F)c2F)oc2c(F)c(F)c(F)c(F)c12	·	·	2.5µM*	3.2µM*	·
COc1ccc(/C=N/NC(=O)c2cccc([N+](=O)[O-])c2)cc1OC(=O)c1ccc(C)cc1	?	?	5µM*	?	26
COC(=O)N/N=C(\C)c1ccco1	0%	1%	-34%	-15%	21
O=S(=O)(CCSc1nc2ccccc2o1)c1nc2ccccc2s1	?	4.6µM*	?	?	-99*
CCN1C(=O)[C@H]2[C@H]3[C@H](O)[C@H](O)C/C(=N/NC(=O)OCc4ccccc4)[C@@H]3CC[C@@H]2C1=O	·	·	-14%[10 µM]	-4%[10 µM]	·
COc1ccc(/C=C/c2ccc3c(Br)ccc(O)c3n2)cc1	23µM*	?	3.2µM*	3.5µM*	103
CC(C)(C)OC(=O)NS(=O)(=O)NCc1ccco1	·	·	-28%	5%	·
O=C(CSC1=Nc2ccccc2C2CC=NN12)NCc1ccco1 (stereo not given)	21µM*	?	·	·	24
COc1ccc(C(=O)Nn2c(SCC(=O)NCc3ccccc3)nc3ccccc3c2=O)cc1	70%[0.0737 µM]	1%	10µM*	3%	-7
Cc1ccc(SCc2nc(-c3ccncc3)no2)cc1	16µM*	?	37%	7%	-7
Cc1ccc(-n2c(-c3c(-c4ccccc4)noc3C)n[nH]c2=S)cc1	-1%	1%	4.5µM*	10µM*	6
Cc1cc(Nc2cccc(Br)c2)c2ccccc2n1	3%	-7%	·	·	-91*
SMILES	MCF10A rerep	SW480 rerep	RORgamma inh	VP16 counter	IL-1B inflam inh
CCCc1ccc2oc(C(=O)NCCN3CCCC(O)C3)c(C)c2c1 (stereo not given)	?	23µM*	·	·	-66*
Nc1c2c(nc3ccc(Br)cc13)N(C1CCCCC1)CC2	·	·	-8%	-5%	·
CCc1ccc(NC(=O)c2ccc(F)c(S(=O)(=O)NCC3COc4ccccc4O3)c2)cc1 (stereo not given)	25%	7%	?	?	-70*
O=C(O)c1cccc(-c2noc(-c3cccc(Cl)c3)n2)c1	14%	-4%[9.22 µM]	·	·	·
CC1(C(=O)Nc2cccc(OC(F)(F)F)c2)Cc2c(-c3cccc(C(N)=O)c3)ccnc2O1 (stereo not given)	·	·	·	·	17
Cc1cc(O)c(C(C)C)cc1NC(=S)Nc1cc(C(C)C)c(O)cc1C	?	5%	·	·	-55*
Cc1ccc(S(=O)(=O)NC(=O)NCC2CCN(S(=O)(=O)c3ccccc3)CC2)cc1	-1%	7%	15%	-6%	-10
Cc1ccc(S(=O)(=O)NCC(=O)OCC(=O)N2CC(C)OC(C)C2)cc1 (stereo not given)	5%	-39%	·	·	41
COCCNC(=O)C1(C)CCCN(C(=O)c2ccco2)C1 (stereo not given)	·	·	·	·	53
COCCn1c(C)cc(C2=NNC(=Nc3ccc(Cl)cc3Cl)SC2)c1C	0%	-3%	-1%	-4%	-5
C=CCN(CC=C)C(=S)Nc1ccc2nsnc2c1	1%	1%	3.5µM*	6.3µM*	45
CCOc1cc2c3c(c1)C1(C(=O)N3C(C)(C)CC2C)C(C#N)=C(N)N2C(=C1C#N)Nc1ccccc12 (stereo not given)	16µM*	2%	?	12%	13
C[C@H](NC(=O)c1nc[nH]c1C(=O)N[C@H](C)c1ccccc1)C(=O)OCc1ccccc1	?	?	-5%	3%	78
CCOC(=O)C1(Cc2cccc(OC)c2)CCN(Cc2cccc(OC)c2OC)CC1	?	?	-6%	4%	-65*
COc1ccc(C(=O)Nc2nc3ccccc3[nH]2)cc1	0%	?	2.8µM*	6.3µM*	-1
COc1cc(OC)nc(C(NC(=O)C2CCN(Cc3ccc(Oc4ccccc4)cc3)CC2)c2ccccc2C)n1 (stereo not given)	·	·	·	·	-58*
COc1ccc(/C=N/Nc2cc(N3CCOCC3)ncn2)c(OC)c1	-1%	-5%	-2%	-2%	-29
CCc1nc(C)c(-c2ccccc2)c(=O)[nH]1	?	18µM*	-2%	-3%	0
COc1ccc(-c2csc(N3CCC(C(N)=O)(N4CCCCC4)CC3)n2)cc1	-2%	26%	7%	15%	-77*
CCCCCC/C=C/c1ccc(OC)c(C2C3C=CCC(C)C3C(=O)N2Cc2ccccc2)c1 (stereo not given)	·	·	-8%	4%	·
Cc1cc(C)nc(SCc2ccc(C(=O)N/N=C/c3ccncc3)cc2)n1	-2%	-15%	0%	-2%	-9
O=[N+]([O-])c1ccc(Cl)cc1Cl	·	·	3%	-5%	·
CCC(c1nnnn1-c1ccc2c(c1)OCCO2)N1CCN(c2ccc(C)cc2)CC1 (stereo not given)	·	·	·	·	-9
COc1ccc(-c2nc(-c3ccccc3)c(Nc3c(C)cccc3C)o2)cc1	·	·	-13%	1%	·
CC(C)(C)C(=O)NC(c1ccc(Cl)cc1)[C@]1(C)C[C@H]1C1CCCCC1 (stereo not given in full)	·	·	2%	-11%	·
COc1ccc(CNC(=O)CN(Cc2ccco2)C(=O)CNS(=O)(=O)c2ccccc2)cc1	1%	7%	28%	5%	-67*
NC(=O)CCCCn1ccc(NC(N)=NCC(F)(F)F)n1	·	·	-11%	7%	·
